This is a sample that favours compounds with a hit; in the whole collection about 3.2% have one here.
GALK inh: qHTS Assay for Inhibitors of Human Galactokinase (GALK) | Potency, µM (highest dose often 57.5 µM), inactives show at the top dose activity change, negative = inhibition, hits mostly inhibitors | Purified GALK, Kinase-Glo residual ATP luminescence | AID 1868, 2009 | P51570 | 270,000 tested, 0.007% active; also: potency is read from the fitted curve at half-maximal effect
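Kinase-Glo Plus luminescence measured ATP left after a 1 h room-temperature reaction. The reaction used 5 nM GALK, 100 uM galactose and 35 uM ATP at pH 8.0 (20 mM HEPES, 5 mM MgCl2, 60 mM NaCl, 1 mM DTT, 0.01% BSA).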
Coupling enz: qHTS Assay for Inhibitors of Fructose-1,6-bisphosphate Aldolase from Giardia Lamblia: Coupling assay counterscreen. coupling enzyme system counterscreen, AmpLite Red fluorescence. activity change, negative = inhibition, % at 58.2 µM, hits read low. 290,000 tested, 0.67% active. AID 2472, 2010; in the data active = activity change below about -30%
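Counterscreen lacking aldolase: glyceraldehyde-3-phosphate coupling-enzyme reagent preincubated 10 min at RT with compound (at 57.5 uM final), then substrate/coupling system with AmpLite Red added; fluorescence read at 525/598 nm after 20 min RT.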
USP1-UAF1 inh: Inhibitors of USP1/UAF1: Primary Screen | Ubiquitin carboxyl-terminal hydrolase 1 (Homo sapiens), O94782 | recombinant USP1/UAF1, Ub-Rhodamine cleavage fluorescence | Potency, µM (titrated, usually from 57.1 µM), for the others: top-dose activity change, negative = inhibition, actives largely listed as inhibitors | 390,000 tested, 0.23% active; also: potency is read from the fitted curve at half-maximal effect; nearly all actives have a fitted effect of over 60% in size
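In this screen, compounds sit with the deubiquitinase complex (1nM) for 15 min at room temperature before Ub-Rho is added at 150nM final. Fluorescence rise is then followed for 6 reads every 60 seconds.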
PLK1 PBD block: qHTS for Inhibitors of PLK1-PDB (polo-like kinase 1 - polo-box domain): Primary Screen | 360,000 tested, 2.8% active | Potency, µM, without a hit: max response, negative = inhibition, actives largely listed as inhibitors | Plk1 PBD binding of FITC phosphopeptide, fluorescence polarization; also: potency is read from the fitted curve at half-maximal effect; series mostly up to about 57 µM; nearly all actives have a fitted effect of over 65% in size
Target sequence (P53350 whole entry, looked up, the tested form may be a part): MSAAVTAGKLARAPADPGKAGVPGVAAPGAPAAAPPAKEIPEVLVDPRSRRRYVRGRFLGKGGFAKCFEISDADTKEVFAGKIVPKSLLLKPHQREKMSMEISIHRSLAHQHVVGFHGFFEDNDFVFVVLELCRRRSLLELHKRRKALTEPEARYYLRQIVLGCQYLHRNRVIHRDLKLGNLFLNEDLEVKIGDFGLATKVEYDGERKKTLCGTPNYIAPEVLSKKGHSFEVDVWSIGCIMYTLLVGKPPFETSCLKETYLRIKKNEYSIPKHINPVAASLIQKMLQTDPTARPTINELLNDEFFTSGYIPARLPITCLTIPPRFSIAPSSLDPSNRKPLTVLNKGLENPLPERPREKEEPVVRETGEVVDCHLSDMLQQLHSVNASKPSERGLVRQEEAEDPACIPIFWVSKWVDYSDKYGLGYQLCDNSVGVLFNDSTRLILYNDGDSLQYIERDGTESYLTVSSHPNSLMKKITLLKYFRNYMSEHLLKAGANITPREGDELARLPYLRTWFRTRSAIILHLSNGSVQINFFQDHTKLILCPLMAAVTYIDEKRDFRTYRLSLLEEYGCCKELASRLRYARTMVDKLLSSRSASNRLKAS
VDR inhibitor: Inhibitors of the vitamin D receptor (VDR): qHTS | Vitamin D3 receptor (Homo sapiens), P11473 | VDR-SRC2-3 peptide fluorescence polarization, 2 h | Potency, µM, for inactives: max response, negative = inhibition, actives largely listed as inhibitors | 400,000 tested, 0.93% active; also: potency is read from the fitted curve at half-maximal effect
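Signal is fluorescence polarization, reporting how far test compounds block the interaction of VDR with the SRC2-3 coregulator peptide after a 2 h room-temperature incubation.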
USP2a block: qHTS Assay for Inhibitors of Ubiquitin-specific Protease USP2a Using CHOP2 as the Reporter | Ubiquitin carboxyl-terminal hydrolase 2 (Homo sapiens), O75604 | USP2 core, Ub-CHOP2 coupled fluorogenic reporter, 485/531 | Potency, µM (highest dose often 38.3 µM), inactives show at the top dose activity change, negative = inhibition, usual class: inhibitors | 330,000 tested, 0.01% active | AID 463254, 2010;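 also: potency is read from the fitted curve at half-maximal effect; plate controls were DMSO wells for no effect and full inhibition by NEM control for full effect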
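Cell-free coupled assay: 10nM USP2 core preincubated 30min RT with compound in Tris-HCl pH 8.0/CaCl2/CHAPS buffer, then 25nM Ub-CHOP2 and 25nM reporter substrate; fluorescence (Ex 485/Em 531) read after 60min RT, normalized to NEM inhibition, concentration-response curves fitted.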
* = called active by the depositor; ? = inconclusive; / = no result given; ! = not confirmed by another sample. Unless noted, calls follow the shape of the dose curve; as a rule, active = well fitted curve in the direction sought with a large enough effect; inconclusive = small, poorly fitted or top-dose-only effect, or another doubt; inactive = no such curve, though single readings can be large; an effect the other way counts as inactive or inconclusive. Unless noted, % is scaled to controls: 0 for no effect and ±100 for the full control effect.

SMILES | GALK inh | Coupling enz | USP1-UAF1 inh | PLK1 PBD block | VDR inhibitor | USP2a block
O=c1cc(-c2ccccc2)[nH]n1-c1nc2ccccc2s1 | -3% | 3 | -27% | 21µM* | -14% | -7%
CCN(CC)c1ccc(NC(=O)CSc2nc(-c3cccs3)cc(C(F)(F)F)n2)cc1 | / | / | -29% | / | -30% | /
COc1ccc(/C=N/N2CCN(c3ccc(Cl)cc3)CC2)cc1O | 6% | 0 | -32% | -4% | -8% | -2%
COc1ccc(-n2nc(C(=O)NCC(=O)N3CC(C)CC(C)C3)c3ccccc3c2=O)cc1 (stereo unspecified) | 3% | 1 | -13% | 6% | -1% | 0%
Cc1c(Cl)cccc1NC(=O)CCNC(=O)N1CC(=O)Nc2ccccc21 | 7% | 2 | -20% | 27µM* | -25% | 3%
CC(=O)Nc1sc(N/N=C\c2cccc(Cl)c2)nc1-c1cccs1 | -2% | 2 | -15% | ? | 7.1µM* | 2%
CC(C)(C)C(=O)[C@@H]1[C@@H]2C(=O)N(Cc3ccccc3)C(=O)[C@@H]2[C@H]2c3ccccc3C=CN12 | 1% | -12 | / | / | / | 1%
COc1ccccc1NC(=O)c1ccc(NC(=O)CSc2n[nH]c(N)n2)cc1 | 0% | 1 | -26% | 30µM* | -18% | 1%
O=[N+]([O-])c1ccc(-c2cc(-c3ccc(Cl)cc3)n[nH]2)cc1 | -1% | 0 | -24% | 3µM* | ? | 7%
Cc1ccc(OCC(=O)O/N=C(\N)Cc2ccc(Cl)cc2)cc1 | 0% | 1 | -31% | 2.7µM* | -22% | 0%
CN1CCN(C2=C(Cl)C(=O)N(C3CCCCC3)C2=O)CC1 | 3% | 0 | -20% | -8% | 1% | 2%
CCOc1nc(OCC)nc(N2CCC(C)CC2)n1 | -1% | 3 | -9% | -3% | -3% | 3%
CCN1C(=O)C2(C(C#N)=C(N)Oc3c2c(C)nn3-c2ccccc2)c2ccccc21 (stereo unspecified) | 0% | -45* | -16% | ? | 12% | 3%
COc1ccccc1-c1cncnc1N(C)Cc1ccco1 | / | -1 | / | / | ? | /
COc1ccc(CCNC(=O)c2cc(-c3ccccc3OC)on2)cc1OC | 0% | 1 | -19% | 0% | 5% | 2%
CCCc1[nH][nH]c(=O)c1C(c1cccc(Cl)c1)C(C#N)C#N (stereo unspecified) | -2% | -2 | -11% | 11µM* | -25% | 2%
Cn1c(=O)[nH]c(=O)c2c1nc(SCCO)n2CC(O)COc1ccccc1 (stereo unspecified) | 0% | -6 | 3% | 24µM* | -7% | 0%
COc1ccc(/C(O)=C2\C(=O)C(=O)N(CCN(C)C)C2c2cccc(OC)c2OC)cc1Cl (stereo unspecified) | 2% | 8 | -18% | ? | -2% | 0%
CC1(C(=O)NS(=O)(=O)c2cccc(Cl)c2)CCN1C(=O)CC1CC1 (stereo unspecified) | / | / | / | -10% | / | /
O=C(Cc1cccs1)NC1C(=O)N2C(C(=O)[O-])=C(C[n+]3ccccc3)CSC12 (stereo unspecified) | / | -2 | / | / | 25µM* | /
O=C(Nc1ccccc1F)c1cc(-c2ccco2)nc2ccccc12 | / | / | -10% | ? | 3% | /
Cc1nc(C)c(C(=O)Nc2ncc([N+](=O)[O-])s2)o1 | 8% | -3 | -9% | 27µM* | ? | 1%
C/C(Cc1ccccc1)=N\NC(=O)CNC(=O)c1ccccc1 | -1% | 1 | -17% | -9% | 13% | 6%
CCCOc1ccc(S(=O)(=O)NNC(=O)c2cc3ccccc3o2)cc1 | 0% | 1 | -28% | -10% | 5% | -2%
CCNc1nc(NCC)n2c(SCC(=O)Nc3ccc(NC(C)=O)cc3)nnc2n1 | / | / | -6% | -5% | -4% | -5%
SMILES | GALK inh | Coupling enz | USP1-UAF1 inh | PLK1 PBD block | VDR inhibitor | USP2a block
O=Cc1c(OCc2ccccc2)ccc2ccccc12 | 2% | -13 | -13% | 17µM* | ? | -9%
CCCCNC(=O)Nc1ccccc1CC | 12% | 1 | -27% | -2% | 1% | -2%
O=C(CCN1CCCC1Cc1ccccc1)c1ccc2c(c1)OCCO2 (stereo unspecified) | -2% | 0 | -17% | 21µM* | 35µM* | /
CCCNC(=O)C1(C)CCN(CCC(=O)c2ccc(Br)cc2)C1 (stereo unspecified) | / | / | / | 11µM* | / | /
Cc1noc(C)c1CSCC(=O)Nc1cc(Cl)ccc1N1CCOCC1 | -1% | 1 | -6% | 0% | -1% | -1%
CC(C)c1ccc(NC(=O)COC(=O)Cn2cnc3c2c(=O)n(C)c(=O)n3C)cc1 | / | / | -22% | 0% | / | /
COc1ccc(N(C(=O)c2ccc(F)cc2)C2=CC3CCC(C2)N3C)cc1 (stereo unspecified) | 2% | 1 | 3% | 2% | -4% | 4%
Cc1noc(C)c1CSc1nc2ccccc2n1CCc1ccccc1 | -2% | -6 | -21% | ? | 79µM* | -1%
CCOC(=O)CC1=NN(c2ccccc2)C(=O)/C1=C\c1ccc(N(C)C)cc1 | 1% | -5 | -13% | ? | ? | 0%
C[c-]1[c-](C)[c-](C)[c-](C)[c-]1C.[Fe].c1cc2nccc(N3CCCC3)[c-]2c1 (stereo unspecified) | -3% | -33*! | -18% | ? | -7% | ?
O=C(C=Cc1ccc2c(c1)OCO2)c1ccccc1 | / | / | -11% | -5% | 40µM* | /
COc1ccc(NC(=O)c2ccccc2N(Cc2ccccc2)S(C)(=O)=O)c(OC)c1 | -1% | 0 | -28% | 2% | -9% | -2%
CCOC(=O)c1cnc(SCc2nc(N)nc(Nc3ccc(F)cc3)n2)nc1N | 2% | 1 | -7% | -18% | 1% | -1%
O=C(Nc1ccc(Nc2ccccc2)cc1)c1ccc(Cl)cc1 | / | / | -18% | 6% | 2% | /
O=[N+]([O-])c1ccc(CSc2ccccn2)cc1 | -4% | 0 | 0% | -10% | -6% | 4%
O=C(Cn1nnc2ccccc2c1=O)N1CCOCC1 | 3% | 1 | -9% | -4% | 12% | 3%
O=C(COC(=O)c1ccc(Cl)c(S(=O)(=O)N2CCOCC2)c1)Nc1ccc2[nH]c(=O)[nH]c2c1 | / | / | -12% | -3% | -12% | -1%
COC(=O)c1c(N)sc(C(=O)NCCc2ccccc2)c1C | 4% | 1 | -19% | 21µM* | -9% | -1%

High-throughput results deposited in PubChem BioAssay by National Center for Advancing Translational Sciences (NCATS).
